# Experimental data as given in PubChem BioAssay AID1694 (National Center for Advancing Translational Sciences (NCATS), 2009).
# Inconclusive results are not listed. Values without a mark were called inactive. The source made the active and inactive calls. Calls come from the whole dose curve; as a rule, active = well fitted curve in the direction sought with a large enough effect; inconclusive = small, poorly fitted or top-dose-only effect, or another doubt; inactive = no such curve, though single readings can be large or run the other way.
# Experiment: Confirmation Concentration-Response Assay for Inhibitors of Tau Fibril Formation, Total Fluorescence Counterscreen for Fluorescence Polarization
# Details: Alexa594-tau K18 total fluorescence counterscreen, interference, tau K18 with P301L mutation; series mostly up to 100 µM; fluorescence change, negative = quenching: at the top concentration
# Source text: NIH Molecular Libraries Probe Production Network [MLPCN] NIH Chemical Genomics Center [NCGC] MLPCN Grant: X01 MH083262-01 Assay Provider: Carlo Ballatore, University of Pennsylvania NCGC Assay Overview: The microtubule-associated protein tau is an abundant protein in the axons of neurons that stabilizes microtubules. With its ability to modulate microtubule dynamics, tau contributes directly or indirectly, to key structural and regulatory cellular functions. Particularly important is the influence tau exerts on axonal transport, which allows signaling molecules, trophic factors and other essential cellular constituents to travel along the axons. Under pathological conditions, tau becomes sequestered into insoluble aggregates called neurofibrillary tangles. This phenomenon is believed to have pathological consequences by promoting axonal transport deficits that ultimately lead to synaptic dysfunction and neuronal loss. To identify inhibitors of tau aggregation, a heparin-induced tau fibril formation assay was used that employed a recombinantly expressed fragment of tau, K18 (Q242-E372), bearing a P301L mutation (Gustke et al. 1994; Hong et al. 1998). […] Total fluorescence (555 nm excitation and 632 nm emission) was measured to identify fluorescent or absorbent compounds at this wavelength. Such compounds may be artifacts that interfere with the Alexa 594 Tau fluorescence polarization assay. Gustke, N., B. Trinczek, et al. (1994). "Domains of tau protein and interactions with microtubules." Biochemistry 33(32): 9511-22. Hong, M., V. Zhukareva, et al. (1998). "Mutation-specific functional impairments in distinct tau isoforms of hereditary FTDP-17." Science 282(5395): 1914-7. Li, W. and V. M. Lee (2006). "Characterization of two VQIXXK motifs for tau fibrillization in vitro." Biochemistry 45(51): 15692-701. von Bergen, M., S. Barghorn, et al. (2001). "Mutations of tau protein in frontotemporal dementia promote aggregation of paired helical filaments by enhancing local beta-structure." J Biol Chem 276(51): 48165-74.
# For screening, 2 uL/well human K18 P301L (15 uM unlabeled and 0.24 uM Alexa 594-labeled tau final concentrations) in reagent buffer (100 mM sodium acetate pH 7) was dispensed into black solid 1536-well plates (Grenier) using a solenoid-based dispenser. Following transfer of 23 nL compound or DMSO vehicle by a pin tool, 2 uL/well heparin (20 uM final concentration) in reagent buffer was added and the plate centrifuged 15 s at 1000 RPM. Plates were incubated 6 hr at 37 C and then 1 uL/well ThT (30 uM final concentration) was added. After a 1 hr ambient incubation, the plates were read by an Envision (Perkin Elmer) to monitor Alexa 594 FP (555 nm excitation and 632 nm emission). Keywords: NIH Roadmap, MLPCN, MLI, MLSMR, NCGC, qHTS, tau, tauopathies, Alzheimer's disease, fibril, neurodegeneration, aggregation
SMILES,"fluorescence change, negative = quenching",Potency
COc1ccc2oc(-c3ccc(NC(=O)c4ccc(N5CCOCC5)c([N+](=O)[O-])c4)cc3)nc2c1,-3.8%,–
COC(=O)C1CCc2sc(N)c(C(=O)OCc3ccccc3)c21 (stereo not given),-3.27% [at 57.1 µM],–
COC(=O)c1ccccc1NC(=O)CSc1nc2sc3c(c2c(=O)[nH]1)CCCC3,1.44%,–
Cc1ccc(C(=O)Nc2nc(=O)n(C(=O)CC(C)C)s2)cc1,2.86%,–
Cc1nc2ccccc2oc1=O,11.2%,–
Cc1ccc(S(=O)(=O)N(C)c2nc3ccccc3[nH]c2=S)cc1,7.27%,–
Cc1cc2c(NC(=O)Nc3ccccc3)cccc2nn1,-20.3%,–
CCN(c1ccccc1)S(=O)(=O)c1nnc(NC(=O)C(C)(C)C)s1,-3.33%,–
COC(=O)CSc1nc2ccc(NC(=O)CSc3nnnn3Cc3ccccc3)cc2s1,-2.92%,–
CCOC(=O)c1nn(-c2ccc(OC)cc2)c(=O)c2c(N)scc12,–,inactive
CCOC(=O)c1ccc(S(=O)(=O)Nc2nc3cc(S(=O)(=O)NC4=NCCCCC4)ccc3s2)cc1,2.36%,–
O=S(=O)(c1ccc(N=C2NN=C(c3cc(F)ccc3F)CS2)cc1)N1CCOCC1,-19.6%,–
COc1cccc(/C=C2/SC(=S)N(CC(=O)Nc3nnc(C)s3)C2=O)c1,-9.01% [at 57.1 µM],–
COC(=O)c1c(NC(=O)CCCOc2ccc(C(C)(C)C)cc2)sc2c1C(C(=O)OC)CC2 (stereo not given),4.07%,–
CN(C)C(=O)c1ccc(-c2cc[nH]c(=O)c2N)cc1,-10.2%,–
Cn1cc(Cl)c(C(=O)Nc2cccc(Cl)c2Cl)n1,2.07%,–
O=C(Nc1nnc(S(=O)(=O)Nc2ccccc2)s1)C1CCCCC1,-18.2%,–
CCOC(=O)c1nn(-c2ccccc2)c(=O)c2c(NC(C)=O)scc12,12.6% [at 57.1 µM],–
CC(C)C(C)NC(=O)CSc1nc2scc(-c3ccco3)c2c(=O)n1-c1ccccc1 (stereo not given),24.5%,–
COc1ccc2c(c1)c(CC(=O)N1CCOCC1)c(C)n2C(=O)c1ccc(Cl)cc1,-5.26%,–

SMILES,"fluorescence change, negative = quenching",Potency
CCN(CC)C(=O)c1nn(-c2ccc(OC)cc2)c(=O)c2c(N)scc12,-20.1% [at 57.1 µM],–
O=C(Nc1ccccc1)Nc1ccccc1,-10.9%,–
Cc1ccc(N(C)S(=O)(=O)c2nnc(NC(=O)C3CCCCC3)s2)cc1,4.56%,–
CC(C)(C)c1ccc(NC(=O)N2CCN(c3ccc([N+](=O)[O-])cn3)CC2)cc1,-1.23%,–
COc1cccc(/C=C2/SC(=S)N(CC(=O)Nc3nccs3)C2=O)c1,-19.7% [at 57.1 µM],–
O=C(NCCCO)Nc1ccc2nc(-c3ccco3)c(-c3ccco3)nc2c1,–,3.16 µM [quencher] (active)
COc1ccc(NC(=O)C2CCN(S(=O)(=O)c3c(C)noc3/C=C/c3cccs3)CC2)cc1Cl,-12.3%,–
O=C(O)CN1C(=O)/C(=C/c2ccc(-c3cccc(Cl)c3)o2)SC1=S,-10.4%,–
O=C(Nc1nc2ccc(S(=O)(=O)N3CCCC3)cc2s1)c1ccc(F)cc1,-1.76%,–
N#Cc1cccc(NC(=O)c2ccc3c(c2)N(Cc2cccc(Cl)c2)C(=O)c2ccccc2S3(=O)=O)c1,-2.79%,–
CCOC(=O)c1nn(-c2ccccc2)c(=O)c(C#N)c1C,4.66% [at 57.1 µM],–
CCn1c(CSc2nccn2C)nc2cc(C(=O)O)ccc21,35.7%,–
COc1ccc(NC(=O)Cn2cc(S(=O)(=O)N3CCN(c4ccccc4F)CC3)c3ccccc3c2=O)cc1Cl,-2.65%,–
O=C(Cc1ccccc1)Nc1sc2c(c1C(=O)Nc1ccc(Cl)cc1)CCCC2,–,inactive
Nc1nn(-c2ccccc2)c(=O)c2c(N)scc12,-1.43% [at 57.1 µM],–
CC(=O)Nc1sc(C)c2cnn(-c3ccccc3)c(=O)c12,4.58% [at 57.1 µM],–
CCOC(=O)c1nn(-c2ccc(OC)cc2)c(=O)c2c(NC(=O)Cc3ccccc3)scc12,-11.1% [at 57.1 µM],–
O=C(O)CC1S/C(=N/N=C/c2ccc(-c3ccccc3[N+](=O)[O-])o2)NC1=O (stereo not given),4.83%,–
O=C(Nc1cccc(-c2nc3ccccc3o2)c1)c1cc([N+](=O)[O-])ccc1N1CCOCC1,-5.59%,–
Cc1ccc(N2C(=O)SC(Cc3ccccc3)C2=O)cc1 (stereo not given),14.2%,–
